# Measured values as given in paper PMC7862700, “An all-to-all approach to the identification of sequence-specific readers for epigenetic DNA modifications on cytosine”.
# Legend:
# Assay in all cases: DAPPL (digital affinity profiling via proximity ligation, sequencing); 10 mM Tris-HCl pH 7.5, 50 mM NaCl, 1 mM DTT, 4% glycerol, room temperature, 30 min; GST-TFs on glutathione beads, 16-mer random dsDNA library, 0.1% formaldehyde crosslink after washing; high values mean tight binding
# Settings in all cases: protein: recombinant; tags: N-terminal GST; dsDNA, one strand shown
# [1] = target: ETV1 (Homo sapiens, UniProt P50549 1-477)
# ETV1, sequence (P50549 whole entry, the tested form may be a part): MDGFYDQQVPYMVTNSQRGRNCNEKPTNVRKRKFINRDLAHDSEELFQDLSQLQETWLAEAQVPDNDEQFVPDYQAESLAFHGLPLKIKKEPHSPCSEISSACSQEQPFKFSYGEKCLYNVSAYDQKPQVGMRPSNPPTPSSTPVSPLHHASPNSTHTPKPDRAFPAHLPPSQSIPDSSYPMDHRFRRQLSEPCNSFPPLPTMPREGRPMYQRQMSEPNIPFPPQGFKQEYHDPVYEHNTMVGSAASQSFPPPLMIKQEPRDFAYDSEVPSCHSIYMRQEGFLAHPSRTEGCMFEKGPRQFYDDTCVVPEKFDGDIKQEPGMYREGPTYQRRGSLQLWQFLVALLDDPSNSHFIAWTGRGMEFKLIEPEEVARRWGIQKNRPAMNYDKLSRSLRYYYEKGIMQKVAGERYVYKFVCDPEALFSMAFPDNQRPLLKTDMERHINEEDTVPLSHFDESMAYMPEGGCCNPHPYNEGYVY
# Procedure, shortened: (§1)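 A tag-only sample was pooled with DNA-barcoded human transcription factors that had been expressed in yeast as GST fusions and captured on glutathione beads. The pools were incubated for 30 min at room temperature with 200 nmole of a random double-stranded 16-mer DNA library in Tris/NaCl/DTT/glycerol buffer, then washed, crosslinked with 0.1% formaldehyde, proximity-ligated (BsaI/T4 ligase, 1 h, 37 °C), PCR-amplified and sequenced on an Illumina NextSeq500. Binding signal is each hexamer's read frequency for a factor divided by its frequency for the tag-only sample.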
# [2] = target: T1, ERF (Homo sapiens, UniProt P50548 1-548)
# T1 sequence: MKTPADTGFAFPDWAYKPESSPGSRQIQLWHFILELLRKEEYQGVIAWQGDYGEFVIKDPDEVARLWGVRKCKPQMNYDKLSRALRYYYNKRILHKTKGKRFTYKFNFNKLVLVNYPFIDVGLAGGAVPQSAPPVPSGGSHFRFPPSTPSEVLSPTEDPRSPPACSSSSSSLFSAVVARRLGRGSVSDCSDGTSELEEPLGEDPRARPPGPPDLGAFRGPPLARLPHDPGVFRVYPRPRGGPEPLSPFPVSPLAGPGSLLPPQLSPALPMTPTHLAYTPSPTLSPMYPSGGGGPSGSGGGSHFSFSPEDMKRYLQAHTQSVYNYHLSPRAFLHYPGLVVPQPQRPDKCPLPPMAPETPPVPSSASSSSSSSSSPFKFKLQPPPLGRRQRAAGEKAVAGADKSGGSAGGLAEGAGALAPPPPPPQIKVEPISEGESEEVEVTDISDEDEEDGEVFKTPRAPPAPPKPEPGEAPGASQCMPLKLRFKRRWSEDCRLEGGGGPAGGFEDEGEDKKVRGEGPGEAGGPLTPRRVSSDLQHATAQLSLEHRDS
# Procedure, shortened: as §1
# [3] = target: T2, ETV3L (Homo sapiens, UniProt Q6ZN32 1-361)
# T2 sequence: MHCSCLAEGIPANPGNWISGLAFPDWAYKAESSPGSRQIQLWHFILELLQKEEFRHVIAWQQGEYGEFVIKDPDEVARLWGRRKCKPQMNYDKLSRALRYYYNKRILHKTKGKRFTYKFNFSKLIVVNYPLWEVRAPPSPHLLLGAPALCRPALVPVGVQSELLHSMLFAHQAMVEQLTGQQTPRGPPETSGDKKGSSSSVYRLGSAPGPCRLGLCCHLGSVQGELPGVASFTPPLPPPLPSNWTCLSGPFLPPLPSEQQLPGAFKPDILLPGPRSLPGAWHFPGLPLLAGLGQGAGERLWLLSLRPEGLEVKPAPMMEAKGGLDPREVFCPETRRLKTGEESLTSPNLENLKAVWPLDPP
# Procedure, shortened: as §1
# [4] = target: T3, ETS2 (Homo sapiens, UniProt P15036 1-469)
# T3 sequence: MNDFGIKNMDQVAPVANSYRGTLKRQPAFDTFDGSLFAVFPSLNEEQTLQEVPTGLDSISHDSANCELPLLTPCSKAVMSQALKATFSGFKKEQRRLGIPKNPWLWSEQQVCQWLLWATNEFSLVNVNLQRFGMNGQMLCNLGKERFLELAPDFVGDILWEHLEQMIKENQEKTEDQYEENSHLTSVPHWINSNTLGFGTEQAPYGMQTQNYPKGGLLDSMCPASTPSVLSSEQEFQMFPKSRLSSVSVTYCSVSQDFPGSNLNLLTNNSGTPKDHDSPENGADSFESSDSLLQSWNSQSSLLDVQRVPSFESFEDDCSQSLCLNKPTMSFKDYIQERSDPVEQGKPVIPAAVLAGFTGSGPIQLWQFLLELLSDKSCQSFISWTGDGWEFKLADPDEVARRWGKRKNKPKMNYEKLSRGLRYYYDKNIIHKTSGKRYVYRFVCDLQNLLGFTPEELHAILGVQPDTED
# Procedure, shortened: as §1
# [5] = target: T4, SPDEF (Homo sapiens, UniProt O95238 1-335)
# T4 sequence: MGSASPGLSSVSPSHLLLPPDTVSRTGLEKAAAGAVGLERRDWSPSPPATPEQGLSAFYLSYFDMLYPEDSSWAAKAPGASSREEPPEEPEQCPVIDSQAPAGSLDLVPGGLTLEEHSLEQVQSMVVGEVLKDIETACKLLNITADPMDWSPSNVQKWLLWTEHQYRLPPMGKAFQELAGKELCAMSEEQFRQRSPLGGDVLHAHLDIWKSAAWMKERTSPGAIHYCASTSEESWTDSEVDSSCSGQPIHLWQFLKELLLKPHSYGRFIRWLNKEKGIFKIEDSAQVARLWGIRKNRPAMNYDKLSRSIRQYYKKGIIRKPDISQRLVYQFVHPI
# Procedure, shortened: as §1
# [6] = target: T5, ETV7 (Homo sapiens, UniProt Q9Y603 1-341)
# T5 sequence: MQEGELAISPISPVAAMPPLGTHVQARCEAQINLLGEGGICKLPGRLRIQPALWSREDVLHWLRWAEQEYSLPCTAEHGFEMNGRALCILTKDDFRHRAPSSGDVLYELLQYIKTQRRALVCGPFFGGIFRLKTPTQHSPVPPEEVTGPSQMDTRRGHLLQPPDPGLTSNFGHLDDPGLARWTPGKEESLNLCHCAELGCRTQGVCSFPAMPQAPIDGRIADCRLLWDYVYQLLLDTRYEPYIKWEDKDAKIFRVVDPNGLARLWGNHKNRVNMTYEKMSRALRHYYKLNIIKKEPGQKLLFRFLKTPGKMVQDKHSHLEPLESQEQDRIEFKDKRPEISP
# Procedure, shortened: as §1
# [7] = target: T6, ELF5 (Homo sapiens, UniProt Q9UKW6-2 1-255)
# T6 sequence: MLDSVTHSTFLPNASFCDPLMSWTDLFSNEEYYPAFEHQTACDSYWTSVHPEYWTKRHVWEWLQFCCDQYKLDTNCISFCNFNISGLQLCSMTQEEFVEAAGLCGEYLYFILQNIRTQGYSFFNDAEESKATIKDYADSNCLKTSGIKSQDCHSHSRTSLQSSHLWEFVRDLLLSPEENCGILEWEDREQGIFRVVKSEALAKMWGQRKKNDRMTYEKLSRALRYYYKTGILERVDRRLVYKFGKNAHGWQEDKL
# Procedure, shortened: as §1
# [8] = target: T7, ETV3 (Homo sapiens, UniProt P41162-2 1-143)
# T7 sequence: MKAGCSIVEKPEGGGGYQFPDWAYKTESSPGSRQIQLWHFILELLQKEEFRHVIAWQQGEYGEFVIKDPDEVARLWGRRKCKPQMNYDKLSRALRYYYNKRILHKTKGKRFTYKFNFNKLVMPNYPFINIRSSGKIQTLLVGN
# Procedure, shortened: as §1
# [9] = target: ETV6 (Homo sapiens, UniProt P41212 1-452)
# ETV6, sequence (P41212 whole entry): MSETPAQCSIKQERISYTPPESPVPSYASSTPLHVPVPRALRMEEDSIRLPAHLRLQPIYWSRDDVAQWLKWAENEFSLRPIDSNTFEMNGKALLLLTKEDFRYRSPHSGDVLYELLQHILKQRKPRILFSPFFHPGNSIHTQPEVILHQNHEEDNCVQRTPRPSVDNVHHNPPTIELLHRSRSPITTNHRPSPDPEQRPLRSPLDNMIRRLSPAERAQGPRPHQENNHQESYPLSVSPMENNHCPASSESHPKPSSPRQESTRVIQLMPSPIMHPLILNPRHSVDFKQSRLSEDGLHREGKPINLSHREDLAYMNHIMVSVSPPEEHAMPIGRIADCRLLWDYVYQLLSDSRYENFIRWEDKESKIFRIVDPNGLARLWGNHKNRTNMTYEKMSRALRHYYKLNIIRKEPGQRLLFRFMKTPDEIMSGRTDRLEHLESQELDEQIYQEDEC
# Procedure, shortened: as §1
sequence,measurement,setting,value
CCCTGG,binding signal,[1],"1.18 fold enrichment (6-mer frequency, TF over GST control)"
same,binding signal,[2],"1.24 fold enrichment (6-mer frequency, TF over GST control)"
same,binding signal,[3],"1.16 fold enrichment (6-mer frequency, TF over GST control)"
same,binding signal,[4],"1.06 fold enrichment (6-mer frequency, TF over GST control)"
same,binding signal,[5],"1.02 fold enrichment (6-mer frequency, TF over GST control)"
same,binding signal,[6],"1.26 fold enrichment (6-mer frequency, TF over GST control)"
same,binding signal,[7],"1.06 fold enrichment (6-mer frequency, TF over GST control)"
same,binding signal,[8],"1.13 fold enrichment (6-mer frequency, TF over GST control)"
same,binding signal,[9],"1.05 fold enrichment (6-mer frequency, TF over GST control)"
